Laboratory results as given in PubChem BioAssay AID591 (National Center for Advancing Translational Sciences (NCATS), 2007).
Among all 59,000 compounds or so, about 60 (0.1%) were called active. No rule for the calls is given here. For the sample, actives were picked, then their nearest neighbours and some compounds at random.

Assay: qHTS Assay for Spectroscopic Profiling in A488 Spectral Region
Details: compound autofluorescence; max dye equivalency: Compound Type: qHTS ECL - SigmaAldrich, active compounds read high unless noted; outcome: dye equivalency, Compound Type: qHTS ECL - MLSMR unless noted
In short: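 Read-out: relative fluorescence at 480/540 nm, expressed as Alexa 488 dye-equivalent concentration from a six-point A488 standard included per plate. Conditions: 100 mM Tris, pH 8.0; 15 min incubation, room temperature.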

outcome, inactive:
CN1CCc2[nH]nc(-c3n[nH]c4c3CN(C)CC4)c2C1 inactive [dye equivalency, Compound Type: qHTS ECL - NCI], COCCn1c(=O)c(CCc2ccccc2)nc2cnc(N3CCNCC3)nc21 inactive [dye equivalency, Compound Type: qHTS ECL - Pharmacopeia], C=CCOc1ccc(C2/C(=C(\O)c3c(C)[nH]c(C(=O)OC)c3C)C(=O)C(=O)N2CCN(C)C)cc1 (stereo not drawn) inactive [dye equivalency, Compound Type: qHTS ECL - DPISMR], Cc1nnc(C)n1/N=C/c1ccc(C(C)C)cc1, Nc1nc(N)c2[nH]c(CNc3ccc(C(=O)O)cc3)nc2n1 inactive [dye equivalency, Compound Type: qHTS ECL - NCI], CC1(c2ccccc2Cl)NC(=O)N(CC(=O)NC(=O)NCc2ccco2)C1=O (stereo not drawn), CC(C)C1N=C2c3ccccc3N=C(SCC(=O)c3ccc(O)c(O)c3)N2C1=O (stereo not drawn) inactive [dye equivalency, Compound Type: qHTS ECL - DPISMR], Cc1c(C)c2cc3c4c(oc3c(C)c2oc1=O)CCCC4, Cc1ccc(Oc2nc3ccccc3n3c(C)nnc23)cc1 inactive [dye equivalency, Compound Type: qHTS ECL - DPISMR], CCNc1ncc2nc(CCc3ccccc3)c(=O)n(-c3ccc(OC)cc3)c2n1 inactive [dye equivalency, Compound Type: qHTS ECL - Pharmacopeia], COc1cccc(Cn2c(=O)c(CCc3ccccc3)nc3cnc(N(C)C)nc32)c1 inactive [dye equivalency, Compound Type: qHTS ECL - Pharmacopeia], CCCCOc1ccc(NC(=O)CSCC(=O)OCC)cc1, CN(C)C(=O)c1ccc(-c2cncnc2Nc2ccccc2)cc1 inactive [dye equivalency, Compound Type: qHTS ECL - Pharmacopeia], Cc1noc(C)c1C(=O)OCC(=O)/C=C1\N(C)c2ccccc2C1(C)C, COCCNc1ncnc2ccc(-c3cccnc3)cc12 inactive [dye equivalency, Compound Type: qHTS ECL - Pharmacopeia], COCCn1c(=O)c(-c2cc(F)cc(F)c2)nc2cnc(N3CCNCC3)nc21 inactive [dye equivalency, Compound Type: qHTS ECL - Pharmacopeia], COCCNc1cc(-c2c(C)noc2C)ncn1 inactive [dye equivalency, Compound Type: qHTS ECL - Pharmacopeia], CCC(C)(C)NC(=O)C(c1cccn1C)N(Cc1ccc(C)cc1)C(=O)Cn1nnc2ccccc21 (stereo not drawn), CCC(=O)Nc1ccc(C(=O)Nc2ccc3c(c2)C(=O)N(CC2CCCO2)C3=O)cc1 (stereo not drawn) inactive [dye equivalency, Compound Type: qHTS ECL - DPISMR], CN1CCN(C(=O)C2C3C=CC(C3)C2C(=O)O)CC1 (stereo not drawn), C=CCN(CC=C)C(=O)CN1C(=O)c2ccccc2C1=O, O=C(NC1CCCCC1)N1CCc2[nH]c3ccccc3c2C1 inactive [dye equivalency, Compound Type: qHTS ECL - DPISMR], CCCc1cc(=O)[nH]c(SCc2ccc(C#N)cc2)n1 inactive [dye equivalency, Compound Type: qHTS ECL - DPISMR], COc1ccc(-c2nc3cnc(N(C)C)nc3n(Cc3cccs3)c2=O)cc1 inactive [dye equivalency, Compound Type: qHTS ECL - Pharmacopeia], CCC(C)n1[nH]c(=O)cc1N (stereo not drawn), CNC(=O)n1ccc(C(=O)N2CCCCC2)n1 inactive [dye equivalency, Compound Type: qHTS ECL - DPISMR], COc1cc([C@H]2c3cc4c(cc3[C@@H](O[C@@H]3O[C@H]5CO[C@@H](C)O[C@]5(O)C[C@H]3O)[C@@H]3COC(=O)[C@H]23)OCO4)cc(OC)c1O inactive [dye equivalency, Compound Type: qHTS ECL - SigmaAldrich], CN1[C@H]2CC(OC(=O)[C@@H](CO)c3ccccc3)C[C@H]1[C@H]1O[C@H]12 (stereo partly drawn) inactive [dye equivalency, Compound Type: qHTS ECL - Prestwick]
